# From publication PMC7862700, “An all-to-all approach to the identification of sequence-specific readers for epigenetic DNA modifications on cytosine”
# Columns and labels:
# Assay in all cases: DAPPL (digital affinity profiling via proximity ligation, sequencing); 10 mM Tris-HCl pH 7.5, 50 mM NaCl, 1 mM DTT, 4% glycerol, room temperature, 30 min; GST-TFs on glutathione beads, 16-mer random dsDNA library, 0.1% formaldehyde crosslink after washing; high values mean tight binding
# FLI1 = target: T1, FLI1 (Homo sapiens, UniProt Q01543 1-452); settings: protein: recombinant; tags: N-terminal GST; dsDNA, one strand shown
# T1 sequence: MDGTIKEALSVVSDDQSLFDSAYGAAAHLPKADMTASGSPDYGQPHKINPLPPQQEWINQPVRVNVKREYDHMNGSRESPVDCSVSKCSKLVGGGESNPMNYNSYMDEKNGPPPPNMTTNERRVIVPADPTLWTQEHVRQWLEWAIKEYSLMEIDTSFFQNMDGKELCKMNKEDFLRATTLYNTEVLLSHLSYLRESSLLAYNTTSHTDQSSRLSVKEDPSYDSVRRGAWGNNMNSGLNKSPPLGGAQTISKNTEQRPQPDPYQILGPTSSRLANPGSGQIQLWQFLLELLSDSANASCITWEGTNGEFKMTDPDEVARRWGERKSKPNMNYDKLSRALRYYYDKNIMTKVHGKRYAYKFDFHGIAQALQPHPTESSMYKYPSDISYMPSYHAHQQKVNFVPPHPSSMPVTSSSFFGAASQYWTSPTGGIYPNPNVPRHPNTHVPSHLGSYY
# In short: (§1)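 Human transcription factors carrying a GST fusion were produced in yeast, bound to glutathione beads, tagged with DNA barcodes and pooled together with a tag-only sample. Each pool was held with 200 nmole of a random double-stranded 16-mer DNA library in Tris/NaCl/DTT/glycerol buffer for 30 min at room temperature, then washed, crosslinked in 0.1% formaldehyde, proximity-ligated with BsaI/T4 ligase (1 h, 37 °C), PCR-amplified and sequenced on an Illumina NextSeq500. Binding signal is the read frequency of each hexamer for a given factor divided by its frequency in the tag-only sample.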
# ELK1 = target: T2, ELK1 (Homo sapiens, UniProt P19419 1-428); settings: protein: recombinant; tags: N-terminal GST; dsDNA, one strand shown
# T2 sequence: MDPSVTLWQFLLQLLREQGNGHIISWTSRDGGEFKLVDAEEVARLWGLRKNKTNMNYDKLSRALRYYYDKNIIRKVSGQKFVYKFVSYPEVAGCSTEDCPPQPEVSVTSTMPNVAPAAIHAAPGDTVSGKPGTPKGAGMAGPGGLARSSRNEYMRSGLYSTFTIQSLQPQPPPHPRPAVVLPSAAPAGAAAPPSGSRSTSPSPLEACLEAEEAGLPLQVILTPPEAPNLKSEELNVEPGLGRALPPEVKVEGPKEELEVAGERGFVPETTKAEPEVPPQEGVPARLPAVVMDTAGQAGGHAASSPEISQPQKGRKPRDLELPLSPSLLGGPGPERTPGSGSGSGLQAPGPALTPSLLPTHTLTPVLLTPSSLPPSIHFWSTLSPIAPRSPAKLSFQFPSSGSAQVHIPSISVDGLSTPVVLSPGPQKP
# In short: as §1
# GABPA = target: T3, GABPA (Homo sapiens, UniProt Q06546 1-454); settings: protein: recombinant; tags: N-terminal GST; dsDNA, one strand shown
# T3 sequence: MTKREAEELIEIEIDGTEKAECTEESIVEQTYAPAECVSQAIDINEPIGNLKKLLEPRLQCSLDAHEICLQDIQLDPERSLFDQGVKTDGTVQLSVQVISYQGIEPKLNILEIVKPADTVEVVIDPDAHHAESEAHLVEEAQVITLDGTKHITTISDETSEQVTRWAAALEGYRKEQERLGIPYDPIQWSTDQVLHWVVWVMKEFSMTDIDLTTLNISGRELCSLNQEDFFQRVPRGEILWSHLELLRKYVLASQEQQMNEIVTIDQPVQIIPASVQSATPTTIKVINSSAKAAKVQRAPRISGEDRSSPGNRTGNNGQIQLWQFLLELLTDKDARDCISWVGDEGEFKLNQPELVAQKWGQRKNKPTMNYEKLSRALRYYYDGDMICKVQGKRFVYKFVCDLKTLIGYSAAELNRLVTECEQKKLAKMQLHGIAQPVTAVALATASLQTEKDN
# In short: as §1
# ERG = target: T4, ERG (Homo sapiens, UniProt P11308 1-479); settings: protein: recombinant; tags: N-terminal GST; dsDNA, one strand shown
# T4 sequence: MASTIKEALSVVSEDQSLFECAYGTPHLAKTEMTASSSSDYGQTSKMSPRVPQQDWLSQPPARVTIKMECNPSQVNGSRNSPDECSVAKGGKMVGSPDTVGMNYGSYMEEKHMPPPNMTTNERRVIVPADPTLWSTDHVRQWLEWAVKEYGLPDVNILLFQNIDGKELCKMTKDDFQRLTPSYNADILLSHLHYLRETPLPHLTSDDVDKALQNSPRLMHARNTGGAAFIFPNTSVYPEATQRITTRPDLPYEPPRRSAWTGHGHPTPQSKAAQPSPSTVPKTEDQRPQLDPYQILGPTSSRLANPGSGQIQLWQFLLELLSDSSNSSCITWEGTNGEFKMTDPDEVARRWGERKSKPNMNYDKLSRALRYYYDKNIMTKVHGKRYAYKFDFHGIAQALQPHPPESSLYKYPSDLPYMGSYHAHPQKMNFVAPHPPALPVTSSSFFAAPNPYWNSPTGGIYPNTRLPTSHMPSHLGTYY
# In short: as §1
# ELF1 = ELF1 (Homo sapiens, UniProt P32519 1-619); settings: protein: recombinant; tags: N-terminal GST; dsDNA, one strand shown
# In short: as §1
# EHF = target: T5, EHF (Homo sapiens, UniProt Q9NZC4 1-300); settings: protein: recombinant; tags: N-terminal GST; dsDNA, one strand shown
# T5 sequence: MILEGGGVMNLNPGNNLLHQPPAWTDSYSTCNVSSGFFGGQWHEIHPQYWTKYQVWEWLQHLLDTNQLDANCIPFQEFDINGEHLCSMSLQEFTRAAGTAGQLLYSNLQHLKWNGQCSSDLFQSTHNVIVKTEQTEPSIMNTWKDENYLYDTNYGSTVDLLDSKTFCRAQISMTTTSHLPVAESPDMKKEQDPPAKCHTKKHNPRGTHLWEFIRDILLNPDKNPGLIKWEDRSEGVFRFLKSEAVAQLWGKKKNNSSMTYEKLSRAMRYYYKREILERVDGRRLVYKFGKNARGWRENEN
# In short: as §1
# SPI1 = SPI1 (Homo sapiens, UniProt P17947 1-270); settings: protein: recombinant; tags: N-terminal GST; dsDNA, one strand shown
# In short: as §1
# SPIB = SPIB (Homo sapiens, UniProt Q01892 1-262); settings: protein: recombinant; tags: N-terminal GST; dsDNA, one strand shown
# In short: as §1
# ELK3 = target: T6, ELK3 (Homo sapiens, UniProt P41970 1-407); settings: protein: recombinant; tags: N-terminal GST; dsDNA, one strand shown
# T6 sequence: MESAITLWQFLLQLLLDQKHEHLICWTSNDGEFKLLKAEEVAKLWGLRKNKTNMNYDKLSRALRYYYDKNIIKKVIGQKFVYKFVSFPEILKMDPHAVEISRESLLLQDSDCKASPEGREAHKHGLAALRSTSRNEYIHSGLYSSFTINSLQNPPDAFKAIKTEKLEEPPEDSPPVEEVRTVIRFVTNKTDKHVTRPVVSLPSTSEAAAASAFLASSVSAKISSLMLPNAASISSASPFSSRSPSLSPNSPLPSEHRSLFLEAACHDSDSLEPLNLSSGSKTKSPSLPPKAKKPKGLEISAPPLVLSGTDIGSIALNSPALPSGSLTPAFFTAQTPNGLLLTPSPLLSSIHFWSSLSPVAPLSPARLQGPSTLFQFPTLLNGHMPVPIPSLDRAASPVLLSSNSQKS
# In short: as §1
# FEV = target: T7, FEV (Homo sapiens, UniProt Q99581 1-238); settings: protein: recombinant; tags: N-terminal GST; dsDNA, one strand shown
# T7 sequence: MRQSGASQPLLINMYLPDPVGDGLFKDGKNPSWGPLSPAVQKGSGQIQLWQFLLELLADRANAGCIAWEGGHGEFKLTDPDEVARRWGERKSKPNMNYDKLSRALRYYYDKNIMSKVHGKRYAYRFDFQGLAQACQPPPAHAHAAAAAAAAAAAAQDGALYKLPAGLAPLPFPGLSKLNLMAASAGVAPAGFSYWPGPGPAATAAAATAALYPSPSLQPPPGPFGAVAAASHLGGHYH
# In short: as §1
# ETV5 = ETV5 (Homo sapiens, UniProt P41161 1-510); settings: protein: recombinant; tags: N-terminal GST; dsDNA, one strand shown
# In short: as §1
# HSF1 = HSF1 (Homo sapiens, UniProt Q00613 1-529); settings: protein: recombinant; tags: N-terminal GST; chain copies: 3; dsDNA, one strand shown
# In short: as §1
# SPIC = target: T8, SPIC (Homo sapiens, UniProt Q8N5J4 1-248); settings: protein: recombinant; tags: N-terminal GST; dsDNA, one strand shown
# T8 sequence: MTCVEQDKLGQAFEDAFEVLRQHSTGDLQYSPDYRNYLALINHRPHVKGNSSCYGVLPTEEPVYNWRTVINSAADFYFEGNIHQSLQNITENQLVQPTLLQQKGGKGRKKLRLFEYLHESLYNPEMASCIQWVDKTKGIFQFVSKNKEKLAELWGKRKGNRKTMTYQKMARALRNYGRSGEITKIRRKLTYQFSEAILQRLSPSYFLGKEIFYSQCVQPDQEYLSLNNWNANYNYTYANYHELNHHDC
# In short: as §1
# ELF4 = ELF4 (Homo sapiens, UniProt Q99607 1-663); settings: protein: recombinant; tags: N-terminal GST; dsDNA, one strand shown
# In short: as §1
# ELK4 = target: T9, ELK4 (Homo sapiens, UniProt P28324-2 1-405); settings: protein: recombinant; tags: N-terminal GST; dsDNA, one strand shown
# T9 sequence: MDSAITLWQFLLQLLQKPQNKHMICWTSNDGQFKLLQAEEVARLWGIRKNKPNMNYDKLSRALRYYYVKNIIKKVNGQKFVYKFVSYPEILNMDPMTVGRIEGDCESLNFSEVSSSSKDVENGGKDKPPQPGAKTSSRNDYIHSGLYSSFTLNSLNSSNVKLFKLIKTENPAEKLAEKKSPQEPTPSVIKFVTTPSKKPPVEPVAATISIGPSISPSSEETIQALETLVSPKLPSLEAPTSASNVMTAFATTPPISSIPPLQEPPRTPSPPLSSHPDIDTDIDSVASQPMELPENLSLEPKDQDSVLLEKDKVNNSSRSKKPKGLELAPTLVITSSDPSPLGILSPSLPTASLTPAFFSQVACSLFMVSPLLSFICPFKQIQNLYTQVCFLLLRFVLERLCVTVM
# In short: as §1
# ELF3 = target: T10, ELF3 (Homo sapiens, UniProt P78545 1-371); settings: protein: recombinant; tags: N-terminal GST; dsDNA, one strand shown
# T10 sequence: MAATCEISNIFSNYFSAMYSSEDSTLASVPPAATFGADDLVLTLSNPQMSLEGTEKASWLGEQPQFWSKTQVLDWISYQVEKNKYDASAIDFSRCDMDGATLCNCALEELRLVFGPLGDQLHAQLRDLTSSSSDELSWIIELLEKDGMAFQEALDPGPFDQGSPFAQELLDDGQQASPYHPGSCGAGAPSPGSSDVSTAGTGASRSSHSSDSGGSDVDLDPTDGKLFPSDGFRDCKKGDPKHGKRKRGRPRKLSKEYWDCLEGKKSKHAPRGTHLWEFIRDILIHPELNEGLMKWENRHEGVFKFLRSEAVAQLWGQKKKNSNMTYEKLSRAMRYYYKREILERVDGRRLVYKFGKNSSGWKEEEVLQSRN
# In short: as §1
# CRX = CRX (Homo sapiens, UniProt O43186 1-299); settings: protein: recombinant; tags: N-terminal GST; dsDNA, one strand shown
# In short: as §1
# ETV1 = ETV1 (Homo sapiens, UniProt P50549 1-477); settings: protein: recombinant; tags: N-terminal GST; dsDNA, one strand shown
# In short: as §1
# Sequence of ETV1 (P50549 whole entry): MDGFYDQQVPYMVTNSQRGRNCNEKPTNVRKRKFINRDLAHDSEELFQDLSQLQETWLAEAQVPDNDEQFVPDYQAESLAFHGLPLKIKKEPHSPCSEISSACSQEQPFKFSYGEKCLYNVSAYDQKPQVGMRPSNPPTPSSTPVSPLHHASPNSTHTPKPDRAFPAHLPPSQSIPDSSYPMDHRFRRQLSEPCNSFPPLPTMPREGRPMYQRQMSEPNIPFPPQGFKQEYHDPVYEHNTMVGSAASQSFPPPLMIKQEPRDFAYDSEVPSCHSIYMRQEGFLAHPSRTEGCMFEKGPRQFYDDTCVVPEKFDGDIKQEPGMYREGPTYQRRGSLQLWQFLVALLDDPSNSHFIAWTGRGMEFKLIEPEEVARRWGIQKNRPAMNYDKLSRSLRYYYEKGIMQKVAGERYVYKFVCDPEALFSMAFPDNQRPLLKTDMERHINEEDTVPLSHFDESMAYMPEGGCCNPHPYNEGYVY
# Sequence of SPIB (Q01892 whole entry): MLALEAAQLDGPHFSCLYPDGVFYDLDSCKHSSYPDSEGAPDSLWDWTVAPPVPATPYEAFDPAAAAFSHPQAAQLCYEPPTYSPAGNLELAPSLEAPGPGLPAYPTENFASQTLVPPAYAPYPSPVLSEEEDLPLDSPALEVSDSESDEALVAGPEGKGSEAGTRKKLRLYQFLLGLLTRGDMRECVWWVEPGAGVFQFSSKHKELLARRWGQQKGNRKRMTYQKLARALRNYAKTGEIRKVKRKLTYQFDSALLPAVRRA
# Sequence of ETV5 (P41161 whole entry): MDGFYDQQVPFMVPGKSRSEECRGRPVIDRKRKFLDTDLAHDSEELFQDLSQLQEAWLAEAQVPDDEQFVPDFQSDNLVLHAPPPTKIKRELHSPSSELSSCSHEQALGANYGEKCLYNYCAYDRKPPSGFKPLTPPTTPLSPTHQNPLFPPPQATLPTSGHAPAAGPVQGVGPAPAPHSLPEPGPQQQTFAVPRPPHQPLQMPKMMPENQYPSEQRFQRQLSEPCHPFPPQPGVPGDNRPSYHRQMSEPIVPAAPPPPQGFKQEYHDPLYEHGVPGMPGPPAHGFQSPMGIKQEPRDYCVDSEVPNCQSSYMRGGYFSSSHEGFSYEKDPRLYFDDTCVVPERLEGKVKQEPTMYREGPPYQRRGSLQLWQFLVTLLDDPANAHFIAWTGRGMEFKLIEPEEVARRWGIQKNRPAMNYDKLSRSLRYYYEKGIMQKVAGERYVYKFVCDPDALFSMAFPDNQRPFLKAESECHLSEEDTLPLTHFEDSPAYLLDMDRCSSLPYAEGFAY
# Sequence of CRX (O43186 whole entry): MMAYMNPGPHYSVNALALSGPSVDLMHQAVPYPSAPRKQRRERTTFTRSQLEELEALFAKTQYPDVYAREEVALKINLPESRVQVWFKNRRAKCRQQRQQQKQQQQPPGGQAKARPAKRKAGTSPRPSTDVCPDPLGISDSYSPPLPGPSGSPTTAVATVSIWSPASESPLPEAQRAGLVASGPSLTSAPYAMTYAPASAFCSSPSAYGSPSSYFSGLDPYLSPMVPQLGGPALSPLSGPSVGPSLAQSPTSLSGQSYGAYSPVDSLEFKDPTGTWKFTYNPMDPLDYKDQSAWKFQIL
# Sequence of HSF1 (Q00613 whole entry): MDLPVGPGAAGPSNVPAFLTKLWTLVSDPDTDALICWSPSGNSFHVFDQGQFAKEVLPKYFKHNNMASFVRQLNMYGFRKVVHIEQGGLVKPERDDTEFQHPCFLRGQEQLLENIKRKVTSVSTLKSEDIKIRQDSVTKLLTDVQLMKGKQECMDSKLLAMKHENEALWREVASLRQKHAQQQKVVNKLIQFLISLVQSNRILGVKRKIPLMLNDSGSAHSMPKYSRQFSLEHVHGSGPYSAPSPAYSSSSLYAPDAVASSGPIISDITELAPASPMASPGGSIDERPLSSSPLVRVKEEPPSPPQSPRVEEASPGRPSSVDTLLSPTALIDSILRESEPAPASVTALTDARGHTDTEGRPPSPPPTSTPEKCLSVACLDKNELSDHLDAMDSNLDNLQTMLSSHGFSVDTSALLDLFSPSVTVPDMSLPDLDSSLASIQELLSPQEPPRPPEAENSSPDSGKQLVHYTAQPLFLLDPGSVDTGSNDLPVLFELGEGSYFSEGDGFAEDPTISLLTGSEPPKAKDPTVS
# Sequence of ELF4 (Q99607 whole entry): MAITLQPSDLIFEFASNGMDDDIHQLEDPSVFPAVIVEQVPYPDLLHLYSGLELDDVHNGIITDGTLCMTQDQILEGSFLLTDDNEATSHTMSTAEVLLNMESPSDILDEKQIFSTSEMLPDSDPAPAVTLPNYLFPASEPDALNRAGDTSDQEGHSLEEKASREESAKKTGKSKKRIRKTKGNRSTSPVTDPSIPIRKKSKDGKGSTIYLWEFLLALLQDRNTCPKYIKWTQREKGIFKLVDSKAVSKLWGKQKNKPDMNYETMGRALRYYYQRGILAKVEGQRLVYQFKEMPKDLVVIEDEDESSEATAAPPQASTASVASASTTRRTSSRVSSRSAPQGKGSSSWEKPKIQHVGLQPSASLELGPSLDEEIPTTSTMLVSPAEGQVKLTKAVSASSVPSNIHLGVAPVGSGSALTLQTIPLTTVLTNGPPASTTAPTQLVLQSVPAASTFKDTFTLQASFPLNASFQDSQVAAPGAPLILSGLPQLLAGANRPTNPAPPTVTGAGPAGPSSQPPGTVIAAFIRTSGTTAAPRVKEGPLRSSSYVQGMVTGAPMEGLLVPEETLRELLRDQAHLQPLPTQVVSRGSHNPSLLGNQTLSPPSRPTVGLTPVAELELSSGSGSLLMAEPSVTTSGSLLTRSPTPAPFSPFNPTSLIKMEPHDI
# Sequence of ELF1 (P32519 whole entry): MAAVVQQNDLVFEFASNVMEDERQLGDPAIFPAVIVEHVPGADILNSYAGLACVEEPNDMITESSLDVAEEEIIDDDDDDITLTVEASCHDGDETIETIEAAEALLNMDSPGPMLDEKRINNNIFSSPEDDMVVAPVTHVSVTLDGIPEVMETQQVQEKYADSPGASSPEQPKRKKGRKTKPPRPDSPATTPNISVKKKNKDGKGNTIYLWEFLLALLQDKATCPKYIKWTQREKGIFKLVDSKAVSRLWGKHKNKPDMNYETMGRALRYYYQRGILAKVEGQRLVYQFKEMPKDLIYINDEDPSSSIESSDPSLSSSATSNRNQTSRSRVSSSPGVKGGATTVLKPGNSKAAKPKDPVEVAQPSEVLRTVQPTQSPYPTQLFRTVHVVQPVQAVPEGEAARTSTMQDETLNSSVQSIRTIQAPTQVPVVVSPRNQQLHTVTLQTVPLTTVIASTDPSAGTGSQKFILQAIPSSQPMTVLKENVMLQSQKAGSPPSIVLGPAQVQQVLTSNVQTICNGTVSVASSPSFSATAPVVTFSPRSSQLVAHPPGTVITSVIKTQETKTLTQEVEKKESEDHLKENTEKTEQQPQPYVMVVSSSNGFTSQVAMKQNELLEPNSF
sequence,measurement,setting,value
GAATAT,binding signal,FLI1,"1.08 fold enrichment (6-mer frequency, TF over GST control)"
same,binding signal,ELK1,"1.08 fold enrichment (6-mer frequency, TF over GST control)"
same,binding signal,GABPA,"1.11 fold enrichment (6-mer frequency, TF over GST control)"
same,binding signal,ERG,"1.04 fold enrichment (6-mer frequency, TF over GST control)"
same,binding signal,ELF1,"1.12 fold enrichment (6-mer frequency, TF over GST control)"
same,binding signal,EHF,"1.04 fold enrichment (6-mer frequency, TF over GST control)"
same,binding signal,SPI1,"1.08 fold enrichment (6-mer frequency, TF over GST control)"
same,binding signal,SPIB,"1.01 fold enrichment (6-mer frequency, TF over GST control)"
same,binding signal,ELK3,"1.12 fold enrichment (6-mer frequency, TF over GST control)"
same,binding signal,FEV,"1.03 fold enrichment (6-mer frequency, TF over GST control)"
same,binding signal,ETV5,"1.07 fold enrichment (6-mer frequency, TF over GST control)"
same,binding signal,HSF1,"1.67 fold enrichment (6-mer frequency, TF over GST control)"
same,binding signal,SPIC,"1.13 fold enrichment (6-mer frequency, TF over GST control)"
same,binding signal,ELF4,"1.05 fold enrichment (6-mer frequency, TF over GST control)"
same,binding signal,ELK4,"1.07 fold enrichment (6-mer frequency, TF over GST control)"
same,binding signal,ELF3,"1.09 fold enrichment (6-mer frequency, TF over GST control)"
same,binding signal,CRX,"1.2 fold enrichment (6-mer frequency, TF over GST control)"
same,binding signal,ETV1,"1.03 fold enrichment (6-mer frequency, TF over GST control)"
